The text below walks through data of PubChem BioAssay (Tox21).

SMILES strings stand for the structures. Records with an inconclusive call do not appear. Activity calls are given as the source filed them. Calls follow the shape of the dose curve; as a rule, active = well fitted cell-killing curve with a large enough effect in the repeat runs; inconclusive = weak or mixed curves; inactive = no such curve, though single readings can be large or run the other way.
% is scaled to controls: 0 for no effect and ±100 for the full control effect.

This experiment in a line: qHTS assay to identify small molecule antagonists of the peroxisome proliferator-activated receptor delta (PPARd) signaling pathway - cell viability counter screen (AID 743213). Also: nearly all actives have a fitted effect of over 50% in size. Particulars: PPARd-bla HEK293H viability, CellTiter-Glo luminescence, 17 h; series mostly up to 62 µM. An excerpt: U.S. Tox21 Program National Center for Advancing Translational Sciences [NCATS] NIH Chemical Genomics Center [NCGC] U.S. Environmental Protection Agency [EPA] National Institutes of Environmental Health Sciences [NIEHS] National Toxicology Program [NTP] U.S. Food and Drug Administration [FDA] Tox21 Assay Overview: The peroxisome proliferator-activated receptors (PPARs) are lipid-activated transcription factors of the nuclear receptor superfamily with three distinct subtypes namely PPAR alpha, PPAR delta (PPARd) and PPAR gamma. All these subtypes heterodimerizes with Retinoid X receptor (RXR) and have different physiological functions. […] To identify the compounds that inhibit PPAR-delta signaling, GeneBLAzer PPAR delta UAS-bla HEK293H cell line (Invitrogen, Carlsbad, CA, USA) containing a beta-lactamase reporter gene under the control of an Upstream Activator Sequence (UAS) was used to screen the Tox21 compound library. The cytotoxicity of the Tox21 compound library against the PPARd-bla cell line was tested in parallel by measuring the cell viability using CellTiter-Glo assay (Promega, Madison, WI) in the same wells.
Tox21 Assay Protocol Summary: PPARd-bla cells were dispensed at 3000 cells/5uL/well in 1536-well black wall/clear bottom plates using a Multidrop Combi (Thermo Fisher Scientific, Waltham, MA) dispenser. After the assay plates were incubated at 37 C and 5% CO2 for 5 h, 23 nL of compounds dissolved in DMSO, positive controls or DMSO only was transferred to the assay plate by a Pintool station (Kalypsys, San Diego, CA), followed by addition of 1ul L165041 (300 nM, final concentration in the wells). The assay plates were incubated at 37 C for 17 h, and then 1 uL of LiveBLAzerTM B/G FRET substrate was added using a Bioraptr Flying Reagent Dispenser (FRD) workstation (Beckman Coulter, Indianapolis, IN, USA). The assay plates were incubated at room temperature for 2 h and fluorescence intensity was measured by an Envision plate reader (PerkinElmer, Shelton, CT). For cell viability readout that measures cytotoxicity, 3 ul/well of CellTiter-Glo reagent was added into the assay plates using a Bioraptr FRD. After 30 min incubation at room temperature, the luminescence intensity in the plates was measured using a ViewLux plate reader (PerkinElmer).
A general note: Quantitative high-throughput screening tests each substance at several concentrations.
For the compound `CN1[C@@H]2CC[C@H]1CC(OC(=O)C(O)c1ccccc1)C2` (stereo not given in full), the call was inactive.

Regarding `O=C1c2ccccc2C(=O)c2cc(O)ccc21`, the compound was classed as inactive.

As to `CC(C)(C)OC(=O)c1cccc(N)c1`, the compound was classed as inactive.

On to `C=CCCCCCCCCC(=O)OCC`, for which the compound was classed as inactive.

Turning to `Cc1coc2ccccc2c1=O`, the compound was called inactive.

As to `CC(=O)C1CCCCC1=O` (stereo not given), the result was inactive.

For the compound `Cc1ccc(C(=O)Nc2ccc(S(=O)(=O)O)c3cc(S(=O)(=O)O)cc(S(=O)(=O)O)c23)cc1NC(=O)c1cccc(NC(=O)Nc2cccc(C(=O)Nc3cc(C(=O)Nc4ccc(S(=O)(=O)O)c5cc(S(=O)(=O)O)cc(S(=O)(=O)O)c45)ccc3C)c2)c1`, the outcome was inactive.

Regarding `CCC(C)(CCCC(C)C)OC(C)=O` (stereo not given), the compound was classed as inactive.

`C=CC(C)(CCC=C(C)C)OC(=O)CC` (stereo not given): the call was inactive.

Take `COc1cccc(OC)c1C(=O)N[C@@H]1C(=O)N2[C@@H]1SC(C)(C)[C@@H]2C(=O)O`: the compound was classed as inactive.

For the compound `CCOCC(C)O` (stereo not given), the compound was classed as inactive.

For the compound `C=CN1CCCCCC1=O`, the result was inactive.

For the compound `NCCCC[C@H](N[C@@H](CCc1ccccc1)C(=O)O)C(=O)N1CCC[C@H]1C(=O)O`, the outcome was inactive.

Turning to `CO[C@@]1(NC(=O)CSC[C@@H](N)C(=O)O)C(=O)N2C(C(=O)O)=C(CSc3nnnn3C)CS[C@@H]21`, the outcome was inactive.

As for `CN(C)C(=O)Oc1cccc([N+](C)(C)C)c1`, the outcome was inactive.

As for `CCCC(C)C(=O)OCC` (stereo not given), the compound was called inactive.

With `Cc1c(N)c(=O)n(-c2ccccc2)n1C`, the call was inactive.

In the case of `CCNS(=O)(=O)c1ccc(C)cc1`, the compound was classed as inactive.

For the compound `NS(=O)(=O)Cc1noc2ccccc12`, the compound was classed as inactive.

Consider `CC1=NN(c2cccc(S(=O)(=O)O)c2)C(=O)C1`, for which the result was inactive.

In the case of `Cc1ncc(COP(=O)(O)O)c(C=O)c1O`, the compound was called inactive.

For `C[C@@H]1C[C@H]2[C@@H]3C[C@H](F)C4=CC(=O)C(Cl)=C[C@]4(C)[C@@]3(F)[C@@H](O)C[C@]2(C)[C@@]1(O)C(=O)CO`, the outcome was inactive.

As to `CCCCS(=O)(=O)N[C@@H](Cc1ccc(OCCCCC2CCNCC2)cc1)C(=O)O`, the call was inactive.

As for `c1ccc(Cc2ccccc2)cc1`, the compound was called inactive.

Regarding `CC(=O)O[C@@]12CO[C@@H]1C[C@H](O)[C@@]1(C)C(=O)[C@H](O)C3=C(C)[C@@H](OC(=O)[C@H](O)[C@@H](NC(=O)OC(C)(C)C)c4ccccc4)C[C@@](O)([C@@H](OC(=O)c4ccccc4)[C@H]21)C3(C)C`, the compound was called inactive.

On to `CC[C@H]1OC(=O)[C@H](C)[C@@H](O[C@H]2C[C@@](C)(OC)[C@@H](O)[C@H](C)O2)[C@H](C)[C@@H](O[C@@H]2O[C@H](C)C[C@H](N(C)C)[C@H]2O)[C@](C)(OC)C[C@@H](C)C(=O)[C@H](C)[C@@H](O)[C@]1(C)O`, for which the call was inactive.

As for `N[C@H](C(=O)O)[C@@H](O)c1ccc(O)c(O)c1`, the compound was classed as inactive.

With `COc1cc(-c2ccc(=O)[nH]n2)ccc1OC(F)F`, the result was inactive.

With `C=C(C)C(=O)OCC1CCCO1` (stereo not given), the result was inactive.

In the case of `Cc1ccnc(NS(=O)(=O)c2ccc(N)cc2)n1`, the compound was classed as inactive.

For `CCN(CC#N)c1cccc(C)c1`, the outcome was inactive.

As to `Cc1ccc(C(=O)c2ccccc2)cc1`, the result was inactive.

As for `O=Cc1cccc(Br)c1`, the call was inactive.

Take `CCCCCCCCCCCCCCCCCCO`: the call was inactive.

With `CC(CO)(CO)[N+](=O)[O-]`, the outcome was inactive.

With `CCN[C@H]1C[C@H](C)S(=O)(=O)c2sc(S(N)(=O)=O)cc21`, the result was inactive.

As for `CC(C)(C)C(=O)Oc1ccc(S(=O)(=O)Nc2ccccc2C(=O)NCC(=O)O)cc1`, the call was inactive.

As for `CCOC(=O)OC(C)OC1=C(C(=O)Nc2ccccn2)N(C)S(=O)(=O)c2ccccc21` (stereo not given), the result was inactive.

On to `CCN[C@@H]1C[C@H](N)[C@@H](OC2OC(CN)=CCC2N)[C@H](O)[C@H]1O[C@H]1OC[C@](C)(O)[C@H](NC)[C@H]1O` (stereo not given in full), for which the viability change, negative = cytotoxic was 8.69% [at 0.575 µM] (inactive).

For the compound `C=CCOCC(O)CO` (stereo not given), the result was inactive.
